From PubChem BioAssay (EPA / NIEHS)
Records with an inconclusive call do not appear. The source made the active and inactive calls. The calls were made as follows, unless noted: active = hit-call score of the fitted dose curve at least 0.9, where 1 is the maximum; inconclusive = response in the unintended direction; inactive = score below 0.9.

Key:
[1] = CCTE_Harrill_HTTr_Viability_MCF7: CCTE's 6-hour Cell Viability Assessment for the High-Throughput Transcriptomics (HTTr) Platform, in MCF-7 cells cultured in DMEM + 10% fetal bovine serum, Harrill Lab (AID 2284010; active = hit-call score of the fitted dose curve at least 0.9, where 1 is the maximum; inactive = score below 0.9)
Method in brief: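 Cells were dosed with chemicals in an eight-point dilution series, imaged 6 hours later for propidium iodide uptake, and the endpoint was analyzed by bidirectional fitting against DMSO as negative control.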

[2] = CCTE_Harrill_HTTr_Apoptosis_MCF7: CCTE's 6-hour Apoptosis Assessment for the High-Throughput Transcriptomics (HTTr) Platform, in MCF-7 cells cultured in DMEM + 10% fetal bovine serum, Harrill Lab (AID 2284011; active = hit-call score of the fitted dose curve at least 0.9, where 1 is the maximum; inactive = score below 0.9)
Method in brief: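 MCF-7 cells in DMEM + 10% fetal bovine serum were exposed to chemicals for 6 hours over an eight-point dilution series. Caspase-3/7 activation was imaged by high content imaging with CellEvent Caspase 3/7 Green; bidirectional fitting used DMSO as baseline.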

[3] = biological target: Nucleoli Translocation, AR (gene 367) (UniProt P10275); test: UPITT_HCI_U2OS_AR_TIF2_Nucleoli_Agonist: University of Pittsburgh U2OS Androgen Receptor-Transcriptional Intermediary Factor 2 (AR-TIF2) Agonism High Content Imaging Assay for Nucleoli Translocation (AID 2283998)
Method in brief: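 Cells express human AR fused to red fluorescent protein and TIF2 fused to GFP. Red fluorescence in the nucleolar region was quantified by high-content imaging and fitted as gain-of-signal against a DMSO baseline. Compounds were tested at 0.195 to 50 uM final (0.5% DMSO).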

[4] = biological target: Ratio of Nucleoli Translocation and Cytoplasm, AR (gene 367) (UniProt P10275); test: UPITT_HCI_U2OS_AR_TIF2_Nucleoli_Cytoplasm_Ratio_Antagonist: University of Pittsburgh U2OS Androgen Receptor-Transcriptional Intermediary Factor 2 (AR-TIF2) Antagonism High Content Imaging Assay for Ratio of Nucleoli Translocation and Cytoplasm (AID 2283999);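 also: antagonists lower the DHT-driven ratio of nucleolar to cytoplasmic red signal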
Method in brief: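 Human osteosarcoma U2OS line, AR fused to RFP, coactivator TIF2 fused to GFP. Cpds 20 uM final, 0.2% DMSO (screen); 0.195–50 uM final, 0.5% DMSO (CRC). Endpoint: nucleoli/cytoplasm red signal ratio, DHT as baseline, loss-of-signal antagonist mode.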

[5] = biological target: Ratio of Nucleoli Translocation and Cytoplasm, AR (gene 367) (UniProt P10275); test: UPITT_HCI_U2OS_AR_TIF2_Nucleoli_Cytoplasm_Ratio_Agonist: University of Pittsburgh U2OS Androgen Receptor-Transcriptional Intermediary Factor 2 (AR-TIF2) Agonism High Content Imaging Assay for Ratio of Nucleoli Translocation and Cytoplasm (AID 2284000);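 also: hits raise the red nucleolar to cytoplasm ratio above vehicle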
Method in brief: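 U2OS cells expressing RFP-tagged human AR and GFP-tagged TIF2 were imaged by high-content fluorescence microscopy. The endpoint is the ratio of nucleolar to cytoplasmic red fluorescence, fitted for gain of signal relative to DMSO. Concentration-response spanned 0.195 to 50 uM final (0.5% DMSO).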

[6] = CCTE_Harrill_HTTr_CellCount_MCF7: CCTE's Cell Proliferation Assessment for the High-Throughput Transcriptomics (HTTr) Platform, Harrill Lab (AID 2284012);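 also: count of Hoechst-stained nuclei per well by high-content imaging in MCF-7 cells; cells exposed to compound for six hours; intended direction is loss of nuclei count meaning fewer cells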
Method in brief: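 Chemicals in eight-point dilution series are added to MCF-7 cells for six hours, nuclei are stained with Hoechst and imaged, and per-well nuclei counts are fitted in both directions relative to DMSO controls.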

[7] = biological target: Nucleoli Translocation, AR (gene 367) (UniProt P10275); test: UPITT_HCI_U2OS_AR_TIF2_Nucleoli_Antagonist: University of Pittsburgh U2OS Androgen Receptor-Transcriptional Intermediary Factor 2 (AR-TIF2) Antagonism High Content Imaging Assay for Nucleoli Translocation (AID 2283997)
Method in brief: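 U2OS cells expressing RFP-tagged human AR and GFP-tagged TIF2 were imaged by high-content fluorescence microscopy for red AR signal in the nucleolar region. Compounds were screened at 20 uM final (0.2% DMSO), with activity fitted relative to DHT as baseline.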

Measured: outcome

Chain of Ratio of Nucleoli Translocation and Cytoplasm, AR (gene 367) (P10275 whole entry, looked up, the tested form may be a part): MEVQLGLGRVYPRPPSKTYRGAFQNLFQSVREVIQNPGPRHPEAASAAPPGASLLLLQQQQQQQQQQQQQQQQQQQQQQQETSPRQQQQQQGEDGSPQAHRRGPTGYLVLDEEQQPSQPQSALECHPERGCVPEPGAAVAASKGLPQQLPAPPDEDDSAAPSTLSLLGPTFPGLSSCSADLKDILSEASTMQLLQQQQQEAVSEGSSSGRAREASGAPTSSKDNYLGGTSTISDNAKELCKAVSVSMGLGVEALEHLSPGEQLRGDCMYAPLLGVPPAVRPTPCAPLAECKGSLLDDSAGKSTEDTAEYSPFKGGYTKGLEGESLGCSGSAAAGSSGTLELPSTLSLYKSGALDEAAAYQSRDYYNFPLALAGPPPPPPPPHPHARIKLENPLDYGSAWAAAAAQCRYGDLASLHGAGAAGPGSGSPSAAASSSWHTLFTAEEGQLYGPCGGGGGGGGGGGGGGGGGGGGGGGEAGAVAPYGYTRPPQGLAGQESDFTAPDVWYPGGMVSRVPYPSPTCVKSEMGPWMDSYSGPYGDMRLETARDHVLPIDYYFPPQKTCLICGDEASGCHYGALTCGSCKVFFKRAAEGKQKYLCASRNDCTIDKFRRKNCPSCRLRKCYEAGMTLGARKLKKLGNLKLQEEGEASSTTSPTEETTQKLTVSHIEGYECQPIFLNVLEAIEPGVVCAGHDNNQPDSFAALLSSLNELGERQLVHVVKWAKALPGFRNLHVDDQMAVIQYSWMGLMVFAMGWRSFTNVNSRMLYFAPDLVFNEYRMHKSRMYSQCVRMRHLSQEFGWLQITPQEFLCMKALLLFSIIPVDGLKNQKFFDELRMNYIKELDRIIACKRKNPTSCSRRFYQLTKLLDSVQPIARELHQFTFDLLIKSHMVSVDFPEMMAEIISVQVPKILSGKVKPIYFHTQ
Chain of Nucleoli Translocation, AR (gene 367) (P10275 whole entry, looked up, the tested form may be a part): as above

CCOP(=O)(O)OCC
inactive: [1] | [2]

Clc1c(Cl)c(Cl)c2c(c1Cl)Oc1c(Cl)c(Cl)c(Cl)c(Cl)c1O2
inactive: [3] | [4] | [5] | [1] | [2] | [6]

O=S1OC[C@@H]2[C@H](CO1)[C@]1(Cl)C(Cl)=C(Cl)[C@]2(Cl)C1(Cl)Cl (some centres not stated)
inactive: [7] | [3] | [4] | [5] | [2] | [6]

CC(C)(C)OOC(C)(C)C#CC(C)(C)OOC(C)(C)C
inactive: [1] | [2] | [6]
